An excerpt weighted towards active compounds, which were near 2.8% of everything screened.
PAFAH2 FP inh: PAFAH2 enzyme inhibitors, primary screen, biochemical, fluorescence polarization, human. recombinant PAFAH2, FP-rhodamine activity probe. inhibition, % at 3.39 µM. 340,000 compounds, 0.99% hits. AID 492956, 2010;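 active means inhibition above the mean over all tested compounds plus 3 SD, cut at about 30% in these data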;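 further: inhibitors block probe labeling of enzyme so polarization drops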
Fam108B inh: mouse Fam108B serine hydrolase inhibitors, primary screen, counter-screen for RBBP9 inhibitor project, biochemical, fluorescence polarization | recombinant Fam108B, FP-Rh probe fluorescence polarization | inhibition, % at 9.51 µM | 300,000 compounds, 0.33% hits | AID 1947, 2009;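 active means inhibition above the screen mean inhibition plus 3 SD, computed separately per campaign, cut at about 18% in these data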;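 further: inhibitors lower polarization as less probe binds the enzyme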
PAFAH1B3 FP inh: PAFAH1B3 enzyme inhibitors, primary screen, biochemical, fluorescence polarization, human; Platelet-activating factor acetylhydrolase IB subunit alpha1 (Homo sapiens), Q15102; recombinant PAFAH1B3, FP-rhodamine probe; inhibition, % at 3.39 µM; 340,000 compounds, 0.28% hits; AID 492972, 2010;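 active means inhibition above the screen-wide average of all tested compounds plus 3 SD, cut at about 25% in these data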
PAFAH1B2 inh: PAFAH1B2 enzyme inhibitors, primary screen, biochemical, fluorescence polarization, human; Platelet-activating factor acetylhydrolase IB subunit alpha2 (Homo sapiens), P68402; recombinant PAFAH1B2, FP-rhodamine activity probe; inhibition, % at 3.39 µM; 340,000 compounds, 1.2% hits; AID 492953, 2010;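 active means inhibition above the mean of all tested compounds plus 3 SD, cut at about 24% in these data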
Target sequence (P68402 whole entry, looked up): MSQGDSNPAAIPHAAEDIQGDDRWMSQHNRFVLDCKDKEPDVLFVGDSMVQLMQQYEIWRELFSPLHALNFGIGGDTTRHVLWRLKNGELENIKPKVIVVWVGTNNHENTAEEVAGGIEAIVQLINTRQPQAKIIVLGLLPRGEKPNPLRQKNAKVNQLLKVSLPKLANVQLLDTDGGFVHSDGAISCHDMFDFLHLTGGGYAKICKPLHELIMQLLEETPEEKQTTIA
PME-1 primary: PME-1 inhibitors via competitive probe labeling, primary screen, biochemical, fluorescence polarization, FP-Rh probe, HTS; Protein phosphatase methylesterase 1 (Homo sapiens), Q9Y570; recombinant PME-1; inhibition, % at 5.9 µM; 320,000 compounds, 0.53% hits; AID 2130, 2009;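 active means inhibition above the campaign mean of all compounds plus 3 SD, cut at about 26% in these data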;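 further: competitive labeling of PME-1 active site by serine hydrolase directed probe; inhibitors block probe labeling so polarization falls and inhibition rises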
pPAFAH inh: pPAFAH enzyme inhibitors, primary screen, biochemical, fluorescence polarization, human; Platelet-activating factor acetylhydrolase (Homo sapiens), Q13093; recombinant pPAFAH, FP-rhodamine probe fluorescence polarization; inhibition, % at 3.39 µM; 330,000 compounds, 1.5% hits; AID 463082, 2010;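 active means inhibition above the mean inhibition across the screen plus 3 SD, cut at about 25% in these data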;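 further: inhibitors block binding of the rhodamine activity-based probe so polarization drops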
Target sequence (Q13093 whole entry, looked up): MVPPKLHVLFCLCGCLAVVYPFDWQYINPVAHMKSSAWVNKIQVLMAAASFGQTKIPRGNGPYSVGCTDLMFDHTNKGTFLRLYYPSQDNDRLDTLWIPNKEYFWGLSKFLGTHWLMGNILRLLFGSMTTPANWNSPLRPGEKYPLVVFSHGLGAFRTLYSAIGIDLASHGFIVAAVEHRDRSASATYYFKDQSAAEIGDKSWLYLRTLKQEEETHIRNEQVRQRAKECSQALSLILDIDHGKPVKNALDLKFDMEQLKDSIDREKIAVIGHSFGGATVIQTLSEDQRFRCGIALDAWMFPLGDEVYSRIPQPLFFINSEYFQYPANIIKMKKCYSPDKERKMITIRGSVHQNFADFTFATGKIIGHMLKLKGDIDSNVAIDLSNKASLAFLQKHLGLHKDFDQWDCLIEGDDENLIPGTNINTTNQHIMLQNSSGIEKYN
A number is an active result; n = inactive; x = not tested or not shown.

SMILES | PAFAH2 FP inh | Fam108B inh | PAFAH1B3 FP inh | PAFAH1B2 inh | PME-1 primary | pPAFAH inh
CCN(CC)S(=O)(=O)c1ccc(C(=O)NNC(=O)C2CCN(S(=O)(=O)c3ccc(Cl)cc3)CC2)cc1 | n | n | n | 36 | n | n
Cc1ccc2nc(-c3cccc(N)c3)[nH]c2c1 | n | n | n | n | n | n
O=C(O)c1ccc(S(=O)(=O)N(Cc2ccc(F)cc2)C2CCCCC2)cc1 | n | n | n | 26 | n | n
COc1ccc(OC)c(CN2CCN(C(=O)c3cccc(S(=O)(=O)Nc4ccc(C)cc4)c3)CC2)c1 | n | n | n | n | n | 25
O=C(Nc1ccc(Cl)c(S(=O)(=O)N2CCCC2)c1)c1cc(=O)[nH]c2ccccc12 | n | x | n | n | x | n
CC(=O)c1ccc(N2CCN(CC(=O)N(C3CC3)C3CCS(=O)(=O)C3)CC2)c(F)c1 (centres undefined) | n | x | n | n | n | n
Cc1cccc(NS(=O)(=O)c2ccc3c(c2)CCC(=O)N3)c1 | n | n | n | n | n | 28
CCOC(=O)Cc1cc(=O)n2[nH]cc(-c3cccc(Br)c3)c2n1 | 31 | n | n | n | n | 31
COc1cc(/C=C2/SC(=O)N(CC(=O)N3CCCC3)C2=O)ccc1Oc1ccc([N+](=O)[O-])cn1 | n | n | n | n | n | n
O=C(NCCc1ccccc1)C1CC(=O)N(CCc2ccccc2)C1 (centres undefined) | n | n | n | n | n | n
N#CC1=C(N)NC(SCc2ccc(F)cc2)=C(C#N)C12CCCCC2 | n | n | n | 27.6 | n | n
C=CCn1c(=S)[nH]c2cc(C(=O)Nc3ccc(F)cc3)ccc2c1=O | n | n | n | n | n | n
O=C(O)c1cc(S(=O)(=O)N2CCN(C(=O)c3ccco3)CC2)c(Cl)cc1Cl | n | n | n | n | n | n
COc1ccc(CCCNC(=O)C2CCC(=O)N(CC3CCCCC3)C2)cc1 (centres undefined) | n | n | n | n | n | n
CCOc1cc(C2NN=C(c3ccc(C)cc3)S2)ccc1O (centres undefined) | n | 25 | n | n | n | n
Cc1ccc(/C=N/OC(=O)c2nn(C)cc2Cl)cc1 | n | n | n | 28 | n | n
CC1(CCc2ccc3c(c2)OCO3)NCCc2c1[nH]c1ccccc21 (centres undefined) | n | n | n | n | n | n
CCc1ccc(NC(=O)CN2CCCN(S(=O)(=O)c3ccc(F)cc3)CC2)cc1 | n | n | n | n | n | n
CC(Oc1ccc(F)cc1)C(=O)Nc1ccccc1C(=O)N1CCCCC1 (centres undefined) | n | x | n | n | n | n
Cc1ccc(N2CSC3=C(C#N)C(c4cccs4)CC(=O)N3C2)cc1 (centres undefined) | n | n | n | n | n | 25
C=CCN(c1ccc(C(=O)NCCCn2ccnc2)cc1)S(C)(=O)=O | n | n | n | n | n | n
CC(NC(=O)CCc1c[nH]c2ccccc12)c1ccccc1 (centres undefined) | n | n | n | n | n | n
O=C(O)c1cccc(S(=O)(=O)Nc2ccc3oc(=O)sc3c2)c1 | n | n | n | 27 | n | n
O=[N+]([O-])c1ccc(C2Nc3cccc4cccc(c34)N2)cc1 | n | n | n | n | 28.8 | n
Cc1ccsc1C(=O)OCC(=O)N1C(C)CCCC1C (centres undefined) | n | x | n | n | x | n
SMILES | PAFAH2 FP inh | Fam108B inh | PAFAH1B3 FP inh | PAFAH1B2 inh | PME-1 primary | pPAFAH inh
Cc1cccc(NS(=O)(=O)c2cccc(C(=O)N3CCN(S(=O)(=O)c4ccccc4)CC3)c2)c1 | n | n | n | 29 | n | n
O=C(c1ccccc1)N1CCN(C(=O)c2ccccc2)c2ccccc21 | n | x | n | n | x | x
COC(=O)C[C@H](NC(=O)Cn1cnc2c(NCc3ccccc3)ncnc21)C(=O)OC | n | x | n | n | x | n
O=C(NCC(c1ccco1)N1CCCCC1)c1cccc(NS(=O)(=O)c2ccc(Br)cc2)c1 (centres undefined) | n | n | n | 30 | n | n
Cc1ccccc1OCCn1c(S(=O)(=O)O)nc2c(N)ncnc21 | 46 | n | 45 | 28 | n | n
C1=CC2=NC34CCCCC3CC3=C(CCCC3)N4C2=CC1=NC1CCCCC1 (centres undefined) | n | n | n | n | n | n
Cc1noc(NS(=O)(=O)c2ccc(NC(=O)CC34CC5CC(CC(Br)(C5)C3)C4)cc2)c1C | n | n | n | 33.2 | n | n
CCN1CCN(S(=O)(=O)c2ccc(Cl)c(C(=O)NC3CCCCC3)c2)CC1 | n | n | n | 28 | n | n
CCOc1ccccc1NC(=O)N1CCc2ccccc2C1 | n | n | n | n | n | n
Cc1ccc(S(=O)(=O)CCC(=O)OCC(=O)N2CCN(S(=O)(=O)c3ccc(Cl)cc3)CC2)cc1 | n | n | n | n | n | n
Cc1cccnc1NC(=O)c1cccc(S(=O)(=O)NCc2ccccc2)c1 | n | n | n | n | n | n
CCCCOc1ccc(C(=O)Nc2ccc(S(=O)(=O)Nc3onc(C)c3C)cc2)cc1 | n | n | n | n | n | n
CCN(CC(=O)Nc1ccc(NC(C)=O)cc1)Cc1c(O)ccc2cc(Br)ccc12 | n | n | n | 68 | n | n
COc1ccc(C2=NS(=O)(=O)N(C)C(C(=O)Nc3ccc(F)cc3F)=C2)cc1 | n | n | n | n | n | n
O=C(O)c1ccc(Cn2cnc3scc(-c4ccccc4)c3c2=O)cc1 | n | n | n | 26.3 | n | n
Cc1ccc(Cc2cnc(NC(=O)C3CCCO3)s2)cc1 (centres undefined) | n | n | n | 28 | n | n
COc1ccc(N2CCN(S(=O)(=O)c3cc4c(cc3C)N(C(C)=O)CCO4)CC2)cc1 | n | n | n | n | n | n
Nc1cnc(Nc2ccc(Br)cc2)nc1N | n | n | n | n | n | n
COc1ccccc1CCn1c(N)cc(=O)[nH]c1=O | n | n | n | n | n | n
O=C(COc1ccc(S(=O)(=O)N2CCCC2)cc1)N1CCCCC1 | n | n | n | n | n | n
CCOC(=O)N1CCN(C(=O)c2cccc(S(=O)(=O)Nc3ccc(Br)cc3)c2)CC1 | n | n | n | n | n | 32
CCOc1ccccc1OCCCC(=O)N1CCN(S(=O)(=O)c2ccc(C)cc2)CC1 | n | n | n | 29 | n | n
O=C1NC(c2cccs2)C(C(=O)c2ccccc2)C(O)(C(F)(F)F)N1 (centres undefined) | n | n | n | 32 | n | n
Cc1c(C(=O)NC2=NCCS2)cccc1[N+](=O)[O-] | n | n | n | n | n | n
CCCCc1ccc(C2C3=C(CC(C)(C)CC3=O)NC3=C2C(=O)c2ccccc23)cc1 (centres undefined) | n | n | n | n | n | 27
O=C(c1ccccc1Oc1ccc(C(F)(F)F)cc1[N+](=O)[O-])N1CCOCC1 | n | n | n | n | n | n
COCCCNC(=O)c1ccc(OC)c(OC2CCN(C(C)C)CC2)c1 | n | n | n | n | n | n
